Laboratory results reported in PubChem BioAssay.
The source made the active and inactive calls.

Key:
[1] = anti-His antibody binders, primary screen, artefact control for SMM control protein annotation, biochemical, small-molecule microarray, 635 nm fluorescence (AID 1128); conditions: anti-His Alexa647 antibody binding, higher = more signal;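 note: score merges feature fluorescence with signal-to-noise for each printed compound spot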
[2] = test system: Human papillomavirus type 1a E7 protein (residues 1-88); assay: HPV1a E7 small-molecule binders, primary screen, biochemical, small-molecule microarray, residues 1-88, 635 nm (AID 1129); conditions: small-molecule microarray binding, fluorescence 635 nm; higher = more signal
[3] = target: Focal adhesion kinase 1 (Homo sapiens) (UniProt Q05397); assay: small-molecule microarray binders of FAK, primary screen, biochemical, 635/667 nm fluorescence, BSA, DTT (AID 1130); conditions: PTK2 binding, 635 nm fluorescence, higher = more signal;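 note: composite of spot emission at 667 nm and signal to noise over triplicate slides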
[4] = test system: Fibrinogen (Alexa647-labelled); assay: fibrinogen binders on compound microarrays, profiling panel, artefact control for SMM control-protein annotation, biochemical, small-molecule microarray, 635/667 nm fluorescence (AID 1131); conditions: fibrinogen-A647 binding fluorescence, higher = more signal;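 note: z-score merges 667 nm fluorescence with per-spot signal-to-noise over triplicate slides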
[5] = target: Follistatin (Homo sapiens) (UniProt P19883); assay: follistatin binders on small-molecule microarrays, primary screen, biochemical, small-molecule microarray, 635/667 nm fluorescence (AID 1132); conditions: FST binding, 635 nm fluorescence, higher = more signal
[6] = target: Fibroblast growth factor 2 (Homo sapiens) (UniProt P09038); assay: FGF2 binders on small-molecule microarrays, primary screen, biochemical, small-molecule microarray, 635/667 nm fluorescence (AID 1133); conditions: small-molecule microarray binding, FGF2, fluorescence 635/667; higher = more signal
[7] = mitochondrial membrane potential change in A549 cells, profiling panel, cell-based, JC-1 fluorescence, basal, 24 h, 100 nL (AID 1138); conditions: higher = more signal;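 note: A549 lung adenocarcinoma cells under basal conditions with no added stimulus; test concentration not given here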
Lefty1 = Lefty1 binders on small-molecule microarrays, primary screen, biochemical, small-molecule microarray, 635/667 nm fluorescence (AID 1139); conditions: small-molecule microarray binding, fluorescence 635/667; higher = more signal
[8] = test system: wheat germ agglutinin (Triticum aestivum), Alexa647-labelled; assay: wheat germ agglutinin binders on compound microarrays, profiling panel, artefact control for SMM control-protein annotation, biochemical, small-molecule microarray, 635/667 nm fluorescence (AID 1140); conditions: WGA-A647 binding, 635 nm fluorescence, higher = more signal;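 note: score merges 667 nm feature emission with signal to noise over triplicate slides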
[9] = target: Luciferin 4-monooxygenase (Photinus pyralis) (UniProt P08659); assay: firefly luciferase enzyme inhibitors, primary screen, biochemical, luminescence, purified enzyme, 2006 set (AID 1141); conditions: SteadyGlo luminescence, 30 min, higher = more signal, called active from +8 up or from −8 down;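 note: cell-free assay with purified firefly luciferase at 100 ng per well in PBS; test concentration not given here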
Sequence of Luciferin 4-monooxygenase (Photinus pyralis) (P08659 whole entry, looked up): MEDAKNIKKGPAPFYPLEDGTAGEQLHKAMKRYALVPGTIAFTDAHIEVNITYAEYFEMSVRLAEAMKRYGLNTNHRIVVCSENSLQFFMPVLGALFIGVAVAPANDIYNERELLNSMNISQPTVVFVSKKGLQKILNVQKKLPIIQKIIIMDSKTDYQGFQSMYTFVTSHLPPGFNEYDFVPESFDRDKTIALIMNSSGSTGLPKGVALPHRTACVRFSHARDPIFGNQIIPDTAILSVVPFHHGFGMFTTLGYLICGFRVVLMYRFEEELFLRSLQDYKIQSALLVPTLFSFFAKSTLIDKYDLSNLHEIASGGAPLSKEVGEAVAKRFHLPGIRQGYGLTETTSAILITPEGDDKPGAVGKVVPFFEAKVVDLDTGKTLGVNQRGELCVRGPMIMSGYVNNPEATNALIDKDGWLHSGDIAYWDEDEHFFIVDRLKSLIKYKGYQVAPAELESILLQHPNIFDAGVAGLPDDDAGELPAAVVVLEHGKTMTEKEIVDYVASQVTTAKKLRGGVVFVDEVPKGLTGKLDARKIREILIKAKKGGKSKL

Sequence of Fibroblast growth factor 2 (Homo sapiens) (P09038 whole entry, looked up): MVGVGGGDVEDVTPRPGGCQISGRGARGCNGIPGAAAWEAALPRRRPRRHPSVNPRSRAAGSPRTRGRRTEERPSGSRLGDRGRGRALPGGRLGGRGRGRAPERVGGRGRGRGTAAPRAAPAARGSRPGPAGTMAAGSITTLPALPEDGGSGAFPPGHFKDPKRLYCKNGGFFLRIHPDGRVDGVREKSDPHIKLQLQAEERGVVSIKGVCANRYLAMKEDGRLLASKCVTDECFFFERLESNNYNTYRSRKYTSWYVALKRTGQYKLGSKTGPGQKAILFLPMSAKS
Sequence of Focal adhesion kinase 1 (Homo sapiens) (Q05397 whole entry, looked up): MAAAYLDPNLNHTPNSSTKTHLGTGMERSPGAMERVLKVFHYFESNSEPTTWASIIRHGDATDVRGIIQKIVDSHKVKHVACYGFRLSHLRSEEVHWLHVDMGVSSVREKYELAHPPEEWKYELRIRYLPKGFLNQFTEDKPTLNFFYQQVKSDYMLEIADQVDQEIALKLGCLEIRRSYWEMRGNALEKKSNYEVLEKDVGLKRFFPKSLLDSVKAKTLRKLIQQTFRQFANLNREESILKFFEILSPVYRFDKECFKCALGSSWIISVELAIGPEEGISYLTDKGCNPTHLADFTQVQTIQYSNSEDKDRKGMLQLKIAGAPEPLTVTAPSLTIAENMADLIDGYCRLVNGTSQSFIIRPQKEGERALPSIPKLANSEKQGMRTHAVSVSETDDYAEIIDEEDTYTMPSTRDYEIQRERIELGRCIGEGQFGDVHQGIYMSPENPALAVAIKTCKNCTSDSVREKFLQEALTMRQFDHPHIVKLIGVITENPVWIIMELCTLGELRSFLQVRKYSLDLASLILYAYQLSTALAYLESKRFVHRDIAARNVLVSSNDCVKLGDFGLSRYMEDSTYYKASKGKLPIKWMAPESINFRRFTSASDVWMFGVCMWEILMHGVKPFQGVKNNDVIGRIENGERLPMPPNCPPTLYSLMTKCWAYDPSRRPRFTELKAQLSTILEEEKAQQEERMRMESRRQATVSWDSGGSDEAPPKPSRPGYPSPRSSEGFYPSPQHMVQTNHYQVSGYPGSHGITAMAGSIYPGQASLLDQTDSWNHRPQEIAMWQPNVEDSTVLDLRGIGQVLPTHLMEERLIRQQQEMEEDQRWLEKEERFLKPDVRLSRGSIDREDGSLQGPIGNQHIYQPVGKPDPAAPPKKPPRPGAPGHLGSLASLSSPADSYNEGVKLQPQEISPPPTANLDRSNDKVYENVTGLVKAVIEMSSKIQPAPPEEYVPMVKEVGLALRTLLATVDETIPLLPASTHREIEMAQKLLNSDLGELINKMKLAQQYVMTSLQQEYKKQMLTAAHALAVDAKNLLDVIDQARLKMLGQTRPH
Sequence of Follistatin (Homo sapiens) (P19883 whole entry, looked up): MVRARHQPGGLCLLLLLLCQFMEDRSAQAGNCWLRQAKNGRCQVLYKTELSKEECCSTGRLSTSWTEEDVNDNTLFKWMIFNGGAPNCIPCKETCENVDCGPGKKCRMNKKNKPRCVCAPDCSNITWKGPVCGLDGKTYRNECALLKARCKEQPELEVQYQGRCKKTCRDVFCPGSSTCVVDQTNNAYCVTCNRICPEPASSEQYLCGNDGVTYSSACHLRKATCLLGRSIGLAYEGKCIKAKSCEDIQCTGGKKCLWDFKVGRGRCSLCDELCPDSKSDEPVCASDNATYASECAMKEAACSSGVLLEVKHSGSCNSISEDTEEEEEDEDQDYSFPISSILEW

SMILES | composite z-score [1] | composite z-score [2] | composite z-score [3] | composite z-score [4] | composite z-score [5] | composite z-score [6] | z-score [7] | composite z-score (Lefty1) | composite z-score [8] | z-score [9]
COCC1C2CC[C@H]3C(OCc4ccc(F)cc4C(F)(F)F)OC[C@]4(C)[C@H]3C2=C(CN4C(=O)OC(C)(C)C)[C@H](C)C1COC (stereo not given in full) | 0.976 | 1.18 | 0.475 | 0.764 | 0.342 | -0.593 | 1.52 | -0.348 | 1.14 | 0.248 (inactive)
CCCNC(=O)[C@@]1(C)c2ccccc2C(=O)N(Cc2cc(F)cc(C(F)(F)F)c2)[C@H]1c1ccc(CO)cc1 | 0.858 | -0.331 | -0.527 | -1.73 | -0.839 | -0.812 | -0.394 | -0.662 | 0.932 | 0.942 (inactive)
O=C1C2C=CC(C(O)c3ccccn3)N(Nc3ccccc3F)C2C(=O)N1c1ccccc1 (stereo not given) | -0.0724 | 0.525 | 1.27 | 0.696 | 0.101 | -0.0308 | 1.03 | -0.377 | 0.253 | -0.323 (inactive)
C=CCN1Cc2ccccc2C[C@]2(N=C(c3ccc(OCCCO)cc3)O[C@@H]2c2ccccc2)C1=O | 1.66 | 1.12 | 0.692 | 0.441 | 1.36 | 1.76 | 1.21 | 0.706 | 0.436 | -1.87 (inactive)
C=C(CCCC)/C(=C/C[C@@H](OC(=O)c1ccncc1)c1ccc(CO)o1)c1cc(C(=O)OC)ccc1OC | 1.94 | 1.23 | 0.129 | 0.889 | 1.16 | 0.622 | -0.108 | 1.57 | 1.18 | -3.31 (inactive)
O[C@@H](Cc1ccccc1)[C@@H](/C=C/c1ccccc1)NCc1ccccc1Br | -0.538 | -0.85 | -0.716 | -0.354 | -1.19 | -1.14 | 0.772 | -1.64 | 0.217 | 0.284 (inactive)
Cc1ccc(N2C(=O)c3ccccc3[C@@H](C(=O)NC(C)C)[C@@H]2c2ccc(CO)cc2)nc1 | 0.621 | 0.708 | -0.291 | -0.756 | 0.931 | 1.55 | -1.05 | -0.362 | 0.692 | 1.25 (inactive)
Cc1ccc(S[C@]2(C(=O)NCc3ccccc3)CC(=O)N(Cc3cc(C(F)(F)F)cc(C(F)(F)F)c3)[C@@H]2c2ccc(CO)cc2)cc1 | -0.0768 | -0.469 | -0.187 | -1.25 | 0.401 | -0.568 | -0.0446 | -0.0758 | -1.01 | -0.372 (inactive)
CC(=O)n1cc(C(O)C2C=CC3C(=O)N(c4ccccc4)C(=O)C3N2Nc2ccc(C#N)cc2)c2ccccc21 (stereo not given) | 1.56 | 1.26 | 0.519 | 0.893 | 0.12 | -0.856 | 0.0139 | -0.233 | 1.38 | -0.985 (inactive)
O=C1NC(=O)C2C1C=CC(C(O)c1cccs1)N2Nc1ccccn1 (stereo not given) | 1.23 | 0.532 | -0.374 | 0.725 | 0.131 | 0.0343 | 0.543 | 0.0773 | -0.0456 | -1.68 (inactive)
C=C(C)[C@@H]1CC=C(C(O)C2C=CC3C(=O)N(Cc4ccccc4)C(=O)C3N2n2cnnc2)CC1 (stereo not given in full) | -0.087 | -0.124 | 0.0147 | 0.818 | 0.507 | -0.759 | -1.11 | 0.551 | 1.19 | 1.67 (inactive)
COCCOC(=O)N1C(=O)[C@@]2(c3cc(C#CC4=CCCCC4)ccc31)[C@H](C(=O)N1CCN(c3ncccn3)CC1)[C@H]1C(=O)O[C@H](c3ccccc3)[C@H](c3ccccc3)N1[C@@H]2c1ccc(OCCO)cc1 | 1.07 | 1.16 | 0.31 | 0.229 | 1.29 | 1.59 | -1.01 | 1.03 | 0.232 | -1.03 (inactive)
CN(C)CCCC[C@@H]1NC(=O)[C@@H]2C[C@H](C(=O)NCc3ccc(F)cc3)[C@H](c3cccc(OCCO)c3)N2C1=O | 0.654 | 0.68 | 0.0978 | 0.909 | 1.41 | 1.96 | 0.591 | 1.11 | -0.0486 | -0.579 (inactive)
[N-]=[N+]=Nc1ccccc1[C@@H]1OC(c2ccc(OCCCO)cc2)=N[C@]1(CCS(=O)(=O)c1ccccc1)C(=O)N1CCCCC1 | 2.13 | 1.23 | 0.539 | 0.998 | 1.29 | 0.234 | -0.0343 | -0.0697 | 1.42 | -9.85 (active)
C=CCN1C(=O)[C@]2(Cc3ccccc31)N=C(c1ccc(OCCCO)cc1)O[C@@H]2c1ccccc1 | 0.599 | 1.22 | 0.436 | 0.585 | 1.36 | 1.65 | 0.188 | 0.366 | 0.322 | -1.39 (inactive)
C[N+](C)(C)CCCCNC(=O)[C@H]1C[C@H]2C(=O)N3CCC[C@H]3C(=O)N2[C@H]1c1ccc(O)cc1 | 2.67 | -0.0698 | 0.446 | 0.228 | 1.46 | 1.81 | -0.515 | 1.49 | 0.282 | -0.679 (inactive)
CCCC[C@H]1OB(O)C[C@H]2C1=C(C)Cn1c(=O)n(-c3ccccc3)c(=O)n12 | 0.247 | 0.299 | -0.144 | -0.0265 | 0.415 | 0.321 | -0.281 | 0.493 | 0.0939 | 0.169 (inactive)
O=C(NCC(O)CO)[C@@]1(Cc2ccccc2)N=C(c2ccc(OCCCO)cc2)O[C@H]1c1ccccc1 (stereo not given in full) | 3.21 | 1.2 | 0.0855 | 0.956 | 1.29 | 0.331 | 1.44 | -0.836 | 0.922 | -1.6 (inactive)
COc1ccc([Si](C)(C)[C@@H]2[C@@H](CCO)O[C@]3(C(=O)N(Cc4ccccc4)c4ccc(N(C=O)c5ccccc5)cc43)[C@H]2C)cc1 | 1.24 | 0.0244 | -0.205 | 0.181 | 1.08 | 0.614 | -0.276 | 0.497 | 0.467 | -0.301 (inactive)
COC(=O)[C@@]1(Cc2ccc(OC)cc2)[C@H]2c3cc(C(=O)N4CCCC4)n(CCN4CCOCC4)c3C[C@H]2CN1C(=O)c1ccccc1 | 0.954 | 1.19 | 1.75 | 0.998 | 0.193 | -0.125 | 0.892 | -0.499 | 0.76 | 1.12 (inactive)
O=P(NCC1(CC2(c3ccccc3)CO2)CC1)(c1ccccc1)c1ccccc1 (stereo not given) | 0.618 | 0.376 | 0.338 | -1.05 | -1.23 | -1.36 | 1.11 | -2.28 | -0.0073 | 1.33 (inactive)
C[C@]1(C(=O)NCC(F)(F)F)c2ccccc2C(=O)N(Cc2cc(F)cc(C(F)(F)F)c2)[C@H]1c1ccc(CO)cc1 | -0.99 | 0.105 | -0.0984 | 0.0953 | 1.24 | 0.261 | -1.8 | -0.273 | -0.0396 | 0.408 (inactive)
C=C(COC)/C(=C/C[C@H](OC(C)=O)c1ccccc1OCCO)c1cnc2ccccc2c1 | 1.91 | 0.977 | 0.528 | 0.325 | 1.29 | 0.394 | 0.0177 | 0.814 | 0.666 | 0.0631 (inactive)
CC[C@@H]1C=C(C(=O)O)[C@H](c2ccc(C(C)C)cc2)N1S(=O)(=O)c1ccc(C)cc1 | 2.08 | 1.21 | 1.17 | 1.03 | 0.919 | 0.52 | -1.25 | 0.0565 | 1.35 | 0.734 (inactive)
CC(C)CNC(=O)[C@@]1(C)c2ccccc2C(=O)N(C(C)C)[C@H]1c1ccc(CO)cc1 | -0.105 | -1.79 | 0.175 | -1.07 | -0.0856 | -0.379 | -0.265 | -0.353 | -0.148 | 0.691 (inactive)
COc1ccc(C(=O)Nc2cccc(CN3C(=O)[C@@]4(O[C@@H](CC(=O)N5Cc6ccccc6C[C@H]5CO)[C@H]([Si](C)(C)c5ccc(OC)cc5)[C@H]4C)c4ccccc43)c2)cc1 | 1.37 | 0.86 | 0.469 | 0.622 | 1.13 | 1.25 | 0.68 | 1.57 | 0.29 | -1.52 (inactive)
O=C1O[C@H](c2ccccc2)[C@H](c2ccccc2)N2[C@H]1[C@@H](C(=O)NC[C@H](O)c1ccccc1)[C@]1(C(=O)Nc3ccc(C#CC4=CCCCC4)cc31)[C@H]2c1ccc(O)cc1 | 1.86 | 1.17 | 0.191 | 0.826 | 1.35 | 1.59 | -1.38 | 0.82 | 0.331 | -1.5 (inactive)
